# Active and inactive are the calls of the source.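 How the source made its calls, unless noted: active means compound raises insulin release from rat beta cells at 5 mM glucose, no numeric limit stated; inactive means the rest.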
# Tests used:
# [1] = stimulators of nuclear beta-catenin in C2C12, primary screen, imaging, WNT3A-conditioned medium, mouse C2C12, NPC library (AID 1117326; in the data active means nuclear beta-catenin stimulation mostly above about 4.2%, no sharp cut-off; inactive means mostly below about 10%; further: reference of the scale not given here); details: stronger effect = higher value
# [2] = stimulators of insulin release from INS-1E, primary screen, cell-based, 5 mM glucose, NPC library (AID 1117329); details: rat INS-1E insulin secretion, at 10 µM, stronger effect = higher value; further: reference of the scale not given here
# [3] = growth inhibition of GSK3B-pretreated HCT116 cells – cell-based, CellTiter-Glo, 0.2 to 20 µM (AID 1117336;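 active means compounds lowering colon cancer cell viability after pretreatment blocking the GSK3B kinase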); details: HCT116 viability after GSK3B inhibitor, at 20 µM, stronger effect = higher value
# [4] = inhibition of endothelial tube formation, primary screen, imaging, VEGF stimulated, CD31 staining, tube area, NPC library (AID 1117340;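 active means compound that reduces growth-factor-driven endothelial tube area in a mixed cell culture, no cutoff stated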); details: VEGF-stimulated ADSC/ECFC co-culture, at 10 µM, stronger effect = higher value
# [5] = glucagon-like peptide 1 release enhancers, primary assay, NCI-H716 cell line, NPC library (AID 1117341;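 active means compound raises GLP1 secretion from the human gut endocrine cells, with no numeric limit stated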; further: reference of the scale not given here); details: NCI-H716 cells, at 10 µM, stronger effect = higher value
# [6] = HCT116 colon cancer cell growth inhibition, primary screen, CellTiter-Glo luminescence, NPC library (AID 1117342;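 active means compounds that lower survival of HCT116 colon cancer cells in the luminescence readout, no numeric limit stated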); details: at 20 µM (top of the series)
# [7] = CellTiter-Glo luminescent readout of SW480 viability loss, NPC library primary (AID 1117343;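 active means compounds that lower viability of the colon cancer cells in the luminescence readout, with no numeric limit stated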); details: CellTiter-Glo luminescence; at 20 µM (top of the series)
# [8] = decreased DLD-1 cellular survival, CellTiter-Glo luminescent readout, NPC compound collection, primary HTS (AID 1117346;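 active means compounds that lower survival of DLD-1 colon cancer cells in the luminescence readout, no cutoff given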); details: DLD-1 viability, CellTiter-Glo luminescence; at 20 µM (top of the series)
Compound,nuclear beta-catenin stimulation ([1]; at 10 µM),"nuclear beta-catenin stimulation ([1]; stimulation, at 2 µM) [%]",insulin secretion stimulation [2],viability decrease [3],tube area decrease [4],GLP1 secretion stimulation [5],inhibition of viability [6],viability decrease (inhibition) [7],viability decrease (inhibition) [8]
CC(=O)Nc1ccc(S(=O)(=O)Nc2cc(C)on2)cc1,1.7% (inactive),0.3,0.5% (inactive),-7% (inactive),-15.5% (inactive),0.1% (inactive),0.8% (inactive),-14.4% (inactive),2% (inactive)
COC(=O)CCC(=O)CN,-1.5% (inactive),0.1,0.4% (inactive),0.2% (inactive),-14.2% (inactive),-0.4% (inactive),11.6% (inactive),24.2% (inactive),18.4% (inactive)
Cc1ccc(C(C)OC(=O)C2(C)CCC(C(=O)O)C2(C)C)cc1 (stereo not drawn),-0.2% (inactive),-2.1,2.1% (inactive),-5% (inactive),-0.8% (inactive),0.6% (inactive),0.3% (inactive),-11.8% (inactive),14.4% (inactive)
CC(C)C[C@@H]1[C@H](c2ccccc2)OC(=O)N1CCCN1CCCCCC1,1.3% (inactive),1.6,15% (inactive),21.1% (inactive),8% (inactive),5.9% (inactive),56.3% (active),19.9% (inactive),18.3% (inactive)
Nc1ncnc(Nc2ccccc2)n1,0.5% (inactive),0.6,-1.2% (inactive),3.65% (inactive),-16% (inactive),-0.9% (inactive),2.7% (inactive),51.8% (active),19.1% (inactive)
O=S(=O)(O)c1ccc2nc(-c3ccccc3)[nH]c2c1,0.1% (inactive),0.5,-0.6% (inactive),5.35% (inactive),-26.3% (inactive),1.9% (inactive),6.9% (inactive),10.6% (inactive),-0.25% (inactive)
Cc1ccc(S(=O)(=O)NC(=O)NC2CCCCCCC2)cc1,-0.3% (inactive),0.1,18.5% (inactive),11.2% (inactive),14.5% (inactive),3.1% (inactive),-9.1% (inactive),36.4% (inactive),12.9% (inactive)
CC(C)=CCCC(C)=CCCC(C)=CCCC(C)=CCC1=C(C)C(=O)c2ccccc2C1=O,-0.4% (inactive),0,0.5% (inactive),27.6% (inactive),3.6% (inactive),-0.8% (inactive),37.8% (inactive),12.3% (inactive),11.1% (inactive)
CCCCCCCCCCCCCCCC[N+](C)(C)Cc1ccccc1,38.6% (inactive),0.7,1% (inactive),99.3% (active),109% (active),-4.3% (inactive),99.2% (active),101% (active),102% (active)
CCOc1ccc(S(=O)(=O)O)c2cccnc12,-0.1% (inactive),0.5,6% (inactive),-10.2% (inactive),-5.5% (inactive),-3.3% (inactive),-0.3% (inactive),1.9% (inactive),0.1% (inactive)
O=C(OCC1(COC(=O)c2cccnc2)CCCC(COC(=O)c2cccnc2)(COC(=O)c2cccnc2)C1O)c1cccnc1,-1.3% (inactive),-0.2,7.7% (inactive),-3.6% (inactive),-7.3% (inactive),-3.3% (inactive),9.9% (inactive),-3.1% (inactive),-3.1% (inactive)
OC[C@]1(O)OC[C@@H](O)[C@H](O)[C@@H]1O,3.7% (inactive),0.4,-1.9% (inactive),-2.95% (inactive),7.1% (inactive),-6% (inactive),-4.9% (inactive),92.3% (active),9.6% (inactive)
O=C(Nc1ccc(Br)cc1)c1cc(Br)c(Br)s1,24.1% (inactive),-0.1,3.5% (inactive),99.8% (active),108% (active),-2% (inactive),99.7% (active),102% (active),102% (active)
CC1(C)S[C@@H]2[C@H](NC(=O)Cc3ccccc3)C(=O)N2[C@H]1C(=O)O (tested in a mixture with another compound),0.8% (inactive),-0.3,-0.8% (inactive),-4.9% (inactive),-6.3% (inactive),-3.4% (inactive),-7.93% (inactive),-25.3% (inactive),-12.1% (inactive)
O=C(CN1CCN(Cc2ccc3c(c2)OCO3)CC1)N1c2ccccc2Sc2ccccc21,0.2% (inactive),2.2,7.5% (inactive),63.5% (active),7.5% (inactive),16.3% (inactive),67.4% (active),126% (active),76.8% (active)
CC(=O)Nc1ccc(OCCOCCOc2ccc(NC(C)=O)cc2)cc1,0.3% (inactive),0.3,-2.6% (inactive),0.7% (inactive),-0.3% (inactive),-1.2% (inactive),-3.5% (inactive),11.3% (inactive),-8.2% (inactive)
CC(C)(C)c1ccc(C(=O)CCCCl)cc1,-0.1% (inactive),0.6,3.7% (inactive),-2.4% (inactive),20.9% (inactive),-3.6% (inactive),10.3% (inactive),-21.3% (inactive),0.9% (inactive)
CC(C)OP(=O)(CP(=O)(OC(C)C)OC(C)C)OC(C)C,-0.3% (inactive),1.5,0.8% (inactive),-8.5% (inactive),11.4% (inactive),-0.8% (inactive),1.5% (inactive),-11.1% (inactive),10.4% (inactive)
O=C(Nc1ccc(Oc2ccc(Cl)cc2)c(Cl)c1)c1cc(I)cc(I)c1O,6.2% (inactive),1.3,0.2% (inactive),122% (active),109% (active),29.8% (active),128% (active),161% (active),102% (active)
CC1(C)OC(=O)Nc2ccc(Br)cc21,3% (inactive),-1,6.1% (inactive),9.6% (inactive),13.5% (inactive),-2% (inactive),-4.8% (inactive),20.9% (inactive),2.5% (inactive)
O=S1(=O)OC(c2ccc(O)cc2)(c2ccc(O)cc2)c2ccccc21,0.1% (inactive),-1.3,0.55% (inactive),12.4% (inactive),2.5% (inactive),-0.4% (inactive),38.7% (inactive),-9.3% (inactive),42.9% (inactive)
CCCOC(C(=O)OC1CCN(C)CC1)(c1ccccc1)c1ccccc1,0.8% (inactive),1.5,0.3% (inactive),54.2% (active),19.1% (inactive),21.3% (active),84.8% (active),107% (active),57.7% (active)
CS(=O)(=O)c1ccc(-c2cn3ccccc3n2)cc1,-2% (inactive),-0.4,0.9% (inactive),18.1% (inactive),-6.3% (inactive),-2.6% (inactive),14.5% (inactive),22.6% (inactive),13.5% (inactive)
CCCCCCCC[N+](C)(C)CCCCCCCC,-3.8% (inactive),34.4,-3% (inactive),99.5% (active),108% (active),-2.7% (inactive),99.6% (active),102% (active),101% (active)
O=C1CCC(C(=O)O)N1 (stereo not drawn),-1.2% (inactive),2.3,2.6% (inactive),-7.5% (inactive),6.4% (inactive),-3.6% (inactive),2.4% (inactive),-1.5% (inactive),-4% (inactive)
C=CCNCCCCCC[N+](C)(C)C,-1.4% (inactive),0.4,-0.9% (inactive),-5.7% (inactive),-1.9% (inactive),-0.6% (inactive),-3.1% (inactive),-2.3% (inactive),-2.3% (inactive)
CCOC(=O)c1ccc(OCCN2C[C@H](O)[C@@H](O)[C@H](O)[C@H]2CO)cc1,1.7% (inactive),0.9,0.1% (inactive),-17.2% (inactive),10.1% (inactive),-1% (inactive),-40.4% (inactive),-62.9% (inactive),-12.5% (inactive)
